Laboratory results published in PubChem BioAssay (EPA / NIEHS).
Inconclusive results are not listed. Calls of active or inactive are those of the source. How the source made its calls, unless noted: active means hit-call score of the fitted dose curve at least 0.9, where 1 is the maximum; inconclusive means response in the unintended direction; inactive means score below 0.9.

Legend:
[1] = target: human Peroxisome Proliferator-activated Receptor delta (PPARd), PPARD (gene 5467) (UniProt Q03181); assay: ATG_PPARd_TRANS: Attagene TRANS-FACTORIAL HepG2 Assay for human Peroxisome Proliferator-activated Receptor delta (PPARd) (AID 2283002)
Outline: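 HepG2 cells transiently transfected with multiplexed GAL4-UAS reporter units and exogenous chimeric NR-Gal4 proteins; 24 h compound exposure. Reporter mRNA measured by RT-PCR, 6-FAM labelling, HpaI digestion and capillary electrophoresis; gain of signal versus DMSO.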

[2] = target: Peroxisome proliferator-activated receptor gamma (Homo sapiens) (UniProt P37231); assay: ATG_PPARg_TRANS: Attagene TRANS-FACTORIAL HepG2 Assay for human Peroxisome Proliferator-activated Receptor-gamma (PPARg) (AID 2283007)
Outline: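 Gain-of-signal endpoint relative to DMSO, derived from reporter mRNA levels quantified by RT-PCR and capillary electrophoresis. Cells were HepG2 transiently expressing a chimeric NR-Gal4 construct with GAL4-UAS reporters, exposed to chemicals for 24 h.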

[3] = target: Nuclear receptor subfamily 1 group I member 2 (Homo sapiens) (UniProt O75469); assay: ATG_PXR_TRANS: Attagene TRANS-FACTORIAL HepG2 Assay for human Pregnane X Receptor (PXR) (AID 2283008)
Outline: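 Transactivation by exogenous PXR–GAL4 fusion measured as reporter transcript induction after 24 h compound treatment of transfected human HepG2 cells. Read-out via RT-PCR and capillary electrophoresis of labelled fragments, fitted upward relative to DMSO.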

[4] = target: human RAR-related Orphan Receptor beta (RORb), RORB (gene 6096) (UniProt Q92753); assay: ATG_RORb_TRANS: Attagene TRANS-FACTORIAL HepG2 Assay for human RAR-related Orphan Receptor beta (RORb) (AID 2283010)
Outline: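 Multiplexed transcription-factor reporter assay: HepG2 cells transiently carrying NR-Gal4/GAL4-UAS constructs, 24 h treatment, mRNA quantified by RT-PCR plus capillary electrophoresis fluorescence; activity scored as induction over DMSO.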

[5] = target: human RAR-related Orphan Receptor gamma (RORg), RORC (gene 6097) (UniProt P51449); assay: ATG_RORg_TRANS: Attagene TRANS-FACTORIAL HepG2 Assay for human RAR-related Orphan Receptor gamma (RORg) (AID 2283011)
Outline: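 Transient MRTU transfection of HepG2 (TRANS format, exogenous NR-Gal4 chimera). 24 h dosing. Total RNA → oligo(dT) RT → PCR → 6-FAM labelling → HpaI cut → CE. Gain vs DMSO.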

[6] = target: Retinoic acid receptor RXR-alpha (Homo sapiens) (UniProt P19793); assay: ATG_RXRa_TRANS: Attagene TRANS-FACTORIAL HepG2 Assay for human Retinoid X Receptor alpha (RXRa) (AID 2283012)
Outline: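 Chimeric NR-GAL4 trans-activation in HepG2, 24 h treatment; reporter transcripts quantified by fluorescence on capillary electrophoresis, analysed for upward change from DMSO.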

[7] = target: human Retinoic Acid Receptor beta (RARb), RARB (gene 5915) (UniProt P10826); assay: ATG_RARb_TRANS: Attagene TRANS-FACTORIAL HepG2 Assay for human Retinoic Acid Receptor beta (AID 2283004)
Outline: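 Readout is reporter mRNA induction: RNA reverse-transcribed, PCR-amplified, FAM-labelled, HpaI-cut and resolved by capillary electrophoresis. Transiently transfected HepG2 cells carrying exogenous NR–Gal4 chimeras were dosed for 24 h; activity fitted upward relative to DMSO.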

[8] = target: human Thyroid Receptor alpha (THRa1), THRA (gene 7067) (UniProt P10827); assay: ATG_THRa1_TRANS: Attagene TRANS-FACTORIAL HepG2 Assay for human Thyroid Receptor alpha (THRa1) (AID 2283014)
Outline: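 Transient HepG2 transfection, NR-Gal4 chimera driving GAL4-UAS reporters; 24 h compound exposure; total RNA, oligo(dT) RT, PCR, fluorescent primer extension, capillary electrophoresis. Upward direction vs DMSO control.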

[9] = target: Retinoic acid receptor alpha (Homo sapiens) (UniProt P10276); assay: ATG_RARa_TRANS: Attagene TRANS-FACTORIAL HepG2 Assay for human Retinoic Acid Receptor alpha (RARa) (AID 2283005)
Outline: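 HepG2 cells transiently transfected with multiple reporter units expressing chimeric RARα-GAL4 fusion, with GAL4-UAS-driven reporters. After 24 h compound exposure, reporter mRNA induction quantified by RT-PCR and capillary electrophoresis with fluorescent labeling; gain-of-signal fitted relative to DMSO control.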

[10] = target: human Retinoid X Receptor beta (RXRb), RXRB (gene 6257) (UniProt P28702); assay: ATG_RXRb_TRANS: Attagene TRANS-FACTORIAL HepG2 Assay for human Retinoid X Receptor beta (RXRb) (AID 2283013)
Outline: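 After a 24 h incubation with test chemical, transfected HepG2 cells carrying NR-Gal4 fusions and GAL4-UAS reporter transcription units yield RNA whose reporter cDNA is FAM-labelled, HpaI-cut and sized by capillary electrophoresis; increases over DMSO are scored.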

[11] = target: human Retinoic Acid Receptor gamma (RARg), RARG (gene 5916) (UniProt P13631); assay: ATG_RARg_TRANS: Attagene TRANS-FACTORIAL HepG2 Assay for human Retinoic Acid Receptor gamma (RARg) (AID 2283009)
Outline: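 Gain-of-signal relative to DMSO is reported from fluorescent capillary electrophoresis of RT-PCR reporter products. These came from HepG2 cells expressing transfected RARg-GAL4 chimeras with UAS reporters, harvested 24 h after dosing.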

[12] = read-out: Intercellular Adhesion Molecule 1 (ICAM1), ICAM1 (gene 3383); assay: BSK_3C_ICAM1: BioMAP Diversity Plus: 3C Assay for Intercellular Adhesion Molecule 1 (ICAM1) Biomarker Activity (AID 2283003; active means hit-call score of the fitted dose curve at least 0.9, where 1 is the maximum; inactive means score below 0.9); conditions: primary human endothelial cells (HUVEC); actives raise or lower the signal
Outline: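 Using DMSO as baseline, bidirectional curve fitting was applied to ICAM-1 ELISA signals from HUVEC in the 3C system, measured 24 h after compound addition.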

[13] = BSK_3C_Proliferation: Cell Proliferation Assessment in the BioMAP Diversity Plus: 3C Assay (AID 2283006; active means hit-call score of the fitted dose curve at least 0.9, where 1 is the maximum; inactive means score below 0.9;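 on AC50: potency may reflect either rise or fall in cell number versus DMSO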); conditions: primary human endothelial cells (HUVEC)
Outline: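 Measured here: sulforhodamine B (0.1%) staining of TCA-fixed sub-confluent umbilical vein endothelial cultures 48 h post-dosing, absorbance 560 nm. DMSO served as negative control and baseline; both signal gain and loss were modelled.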

[14] = read-out: E-selectin (Homo sapiens) (UniProt P16581); assay: BSK_3C_Eselectin: BioMAP Diversity Plus: 3C Assay for Eselectin Biomarker Activity (AID 2283015; active means hit-call score of the fitted dose curve at least 0.9, where 1 is the maximum; inactive means score below 0.9); conditions: primary human endothelial cells (HUVEC); actives raise or lower the signal
Outline: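 HUVEC, 3C stimulation; compound exposure 24 h; E-selectin by ELISA; gain- or loss-of-signal fitted bidirectionally vs DMSO baseline.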

[15] = read-out: Interleukin-1 alpha (IL1a), IL1A (gene 3552); assay: BSK_BE3C_IL1a: BioMAP Diversity Plus: BE3C Assay for Interleukin-1 alpha (IL1a) Biomarker Activity (AID 2283016; active means hit-call score of the fitted dose curve at least 0.9, where 1 is the maximum; inactive means score below 0.9); conditions: primary human bronchial epithelial cells; actives raise or lower the signal
Outline: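 Measured in human lung primary bronchial epithelial cells: IL-1a by ELISA at 24 h after dosing, with bidirectional fitting against DMSO.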

[16] = read-out: Monocyte Chemoattractant Protein-1 (MCP1), CCL2 (gene 6347); assay: BSK_3C_MCP1: BioMAP Diversity Plus: 3C Assay for Monocyte Chemoattractant Protein-1 (MCP1) Biomarker Activity (AID 2283017; active means hit-call score of the fitted dose curve at least 0.9, where 1 is the maximum; inactive means score below 0.9); conditions: primary human endothelial cells (HUVEC); actives raise or lower the signal
Outline: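 HUVEC, 3C system; 24 h chemical exposure; MCP-1 by ELISA; bidirectional curve fit vs DMSO baseline.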

[17] = read-out: Monocyte Chemoattractant Protein-1 (MCP1), CCL2 (gene 6347); assay: BSK_4H_MCP1: BioMAP Diversity Plus: 4H Assay for Monocyte Chemoattractant Protein-1 (MCP1) Biomarker Activity (AID 2283018; active means hit-call score of the fitted dose curve at least 0.9, where 1 is the maximum; inactive means score below 0.9); conditions: primary human endothelial cells (HUVEC); actives raise or lower the signal
Outline: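 Primary human umbilical vein endothelium is exposed to chemical for 24 h before MCP-1 is assayed by ELISA. Concentration-response fitted bidirectionally relative to DMSO.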

[18] = read-out: Human Leukocyte Antigen - DR isotype (HLADR), HLA-DRA (gene 3122); assay: BSK_3C_HLADR: BioMAP Diversity Plus: 3C Assay for Human Leukocyte Antigen - DR isotype (HLADR) Biomarker Activity (AID 2283019; active means hit-call score of the fitted dose curve at least 0.9, where 1 is the maximum; inactive means score below 0.9); conditions: primary human endothelial cells (HUVEC); actives raise or lower the signal
Outline: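 HUVEC, 3C stimulation, 24 h post-dose; HLA-DR by ELISA; bidirectional curve fit vs DMSO baseline; gain or loss of signal scored.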

[19] = read-out: Interleukin-8 (IL8), CXCL8 (gene 3576); assay: BSK_3C_IL8: BioMAP Diversity Plus: 3C Assay for Interleukin-8 (IL8) Biomarker Activity (AID 2283020; active means hit-call score of the fitted dose curve at least 0.9, where 1 is the maximum; inactive means score below 0.9); conditions: primary human endothelial cells (HUVEC); actives raise or lower the signal
Outline: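 Using DMSO-treated wells as the baseline, bidirectional curve fitting was applied to ELISA-measured IL-8 from human umbilical vein endothelial cultures sampled 24 h after compound addition.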

Measured: AC50

E-selectin (Homo sapiens), sequence (P16581 whole entry, looked up): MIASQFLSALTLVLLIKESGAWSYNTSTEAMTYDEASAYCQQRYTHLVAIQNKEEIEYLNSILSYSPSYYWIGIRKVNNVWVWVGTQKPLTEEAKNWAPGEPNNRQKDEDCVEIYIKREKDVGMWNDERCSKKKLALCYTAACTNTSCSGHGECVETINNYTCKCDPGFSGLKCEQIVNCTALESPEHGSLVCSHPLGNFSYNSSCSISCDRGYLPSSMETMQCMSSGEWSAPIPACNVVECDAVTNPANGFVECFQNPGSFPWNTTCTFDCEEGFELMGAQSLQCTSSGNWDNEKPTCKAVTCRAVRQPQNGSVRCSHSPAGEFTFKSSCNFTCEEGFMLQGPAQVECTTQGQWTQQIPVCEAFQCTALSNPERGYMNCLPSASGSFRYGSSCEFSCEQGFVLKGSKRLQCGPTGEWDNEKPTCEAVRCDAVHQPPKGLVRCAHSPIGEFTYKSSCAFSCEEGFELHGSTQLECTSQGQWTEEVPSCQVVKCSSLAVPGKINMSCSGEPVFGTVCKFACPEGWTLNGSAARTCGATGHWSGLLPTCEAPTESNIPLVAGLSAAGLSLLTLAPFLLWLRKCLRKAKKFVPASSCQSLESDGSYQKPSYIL
human RAR-related Orphan Receptor beta (RORb), RORB (gene 6096), sequence (Q92753 whole entry, looked up, the tested form may be a part): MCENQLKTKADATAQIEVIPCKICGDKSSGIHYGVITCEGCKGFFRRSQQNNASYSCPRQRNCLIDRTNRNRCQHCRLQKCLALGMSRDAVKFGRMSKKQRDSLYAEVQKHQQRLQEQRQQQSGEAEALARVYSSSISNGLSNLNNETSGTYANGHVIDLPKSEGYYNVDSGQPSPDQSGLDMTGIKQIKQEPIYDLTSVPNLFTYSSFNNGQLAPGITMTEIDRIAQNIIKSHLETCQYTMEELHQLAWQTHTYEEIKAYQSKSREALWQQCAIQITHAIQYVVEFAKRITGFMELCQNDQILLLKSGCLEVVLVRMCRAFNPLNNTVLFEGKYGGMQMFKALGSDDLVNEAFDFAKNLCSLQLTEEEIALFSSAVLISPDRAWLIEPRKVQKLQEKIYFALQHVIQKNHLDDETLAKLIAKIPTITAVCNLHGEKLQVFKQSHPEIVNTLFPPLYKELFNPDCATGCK
human Retinoid X Receptor beta (RXRb), RXRB (gene 6257), sequence (P28702 whole entry, looked up, the tested form may be a part): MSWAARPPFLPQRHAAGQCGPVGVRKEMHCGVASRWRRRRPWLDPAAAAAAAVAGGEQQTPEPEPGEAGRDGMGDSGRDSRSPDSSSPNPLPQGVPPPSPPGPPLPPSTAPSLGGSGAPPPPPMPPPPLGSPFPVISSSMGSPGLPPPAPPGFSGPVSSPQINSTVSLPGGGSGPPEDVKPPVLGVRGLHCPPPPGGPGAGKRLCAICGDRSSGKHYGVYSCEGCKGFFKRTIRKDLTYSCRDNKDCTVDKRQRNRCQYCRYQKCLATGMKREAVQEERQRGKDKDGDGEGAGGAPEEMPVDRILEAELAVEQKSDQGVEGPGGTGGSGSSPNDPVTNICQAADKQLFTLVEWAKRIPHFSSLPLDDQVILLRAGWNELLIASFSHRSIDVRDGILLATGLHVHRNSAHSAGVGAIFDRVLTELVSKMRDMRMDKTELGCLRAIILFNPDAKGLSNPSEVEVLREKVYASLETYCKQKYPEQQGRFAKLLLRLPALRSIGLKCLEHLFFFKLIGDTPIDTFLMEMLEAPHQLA
Nuclear receptor subfamily 1 group I member 2 (Homo sapiens), sequence (O75469 whole entry, looked up, the tested form may be a part): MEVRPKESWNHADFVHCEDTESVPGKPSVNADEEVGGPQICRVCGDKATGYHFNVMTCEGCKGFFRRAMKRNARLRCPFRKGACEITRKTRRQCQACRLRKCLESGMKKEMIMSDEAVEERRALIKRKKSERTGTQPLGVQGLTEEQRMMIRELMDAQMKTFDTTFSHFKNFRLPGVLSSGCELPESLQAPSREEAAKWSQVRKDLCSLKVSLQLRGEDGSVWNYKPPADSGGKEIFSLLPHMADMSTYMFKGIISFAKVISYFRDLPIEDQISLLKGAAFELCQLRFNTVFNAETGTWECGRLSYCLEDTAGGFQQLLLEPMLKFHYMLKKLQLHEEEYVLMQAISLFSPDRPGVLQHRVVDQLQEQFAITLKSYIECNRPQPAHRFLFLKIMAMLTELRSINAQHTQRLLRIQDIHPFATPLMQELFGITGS
human Retinoic Acid Receptor gamma (RARg), RARG (gene 5916), sequence (P13631 whole entry, looked up, the tested form may be a part): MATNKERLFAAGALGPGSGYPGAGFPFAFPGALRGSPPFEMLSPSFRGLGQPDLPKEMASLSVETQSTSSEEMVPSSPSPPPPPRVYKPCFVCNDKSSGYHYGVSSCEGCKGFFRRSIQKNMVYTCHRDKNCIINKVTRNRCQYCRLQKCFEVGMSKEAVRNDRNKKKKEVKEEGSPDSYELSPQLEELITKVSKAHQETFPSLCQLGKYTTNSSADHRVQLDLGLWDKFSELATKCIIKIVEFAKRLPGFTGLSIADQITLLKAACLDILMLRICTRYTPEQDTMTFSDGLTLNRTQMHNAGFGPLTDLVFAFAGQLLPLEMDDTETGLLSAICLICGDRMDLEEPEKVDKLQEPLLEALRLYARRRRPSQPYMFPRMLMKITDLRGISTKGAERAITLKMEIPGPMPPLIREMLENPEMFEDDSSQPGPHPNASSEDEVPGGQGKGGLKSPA
Retinoic acid receptor RXR-alpha (Homo sapiens), sequence (P19793 whole entry, looked up, the tested form may be a part): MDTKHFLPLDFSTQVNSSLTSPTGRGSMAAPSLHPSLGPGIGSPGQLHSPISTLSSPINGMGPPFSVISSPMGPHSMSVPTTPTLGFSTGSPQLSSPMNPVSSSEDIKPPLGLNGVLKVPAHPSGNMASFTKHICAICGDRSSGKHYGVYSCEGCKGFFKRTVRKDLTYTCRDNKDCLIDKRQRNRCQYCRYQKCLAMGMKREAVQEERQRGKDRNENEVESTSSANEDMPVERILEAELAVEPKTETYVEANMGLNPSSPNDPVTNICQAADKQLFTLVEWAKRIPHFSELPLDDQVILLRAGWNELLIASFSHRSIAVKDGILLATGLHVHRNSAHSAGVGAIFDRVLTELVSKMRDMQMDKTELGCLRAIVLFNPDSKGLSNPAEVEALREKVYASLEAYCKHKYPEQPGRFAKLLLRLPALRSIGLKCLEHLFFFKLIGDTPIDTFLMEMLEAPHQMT
human Peroxisome Proliferator-activated Receptor delta (PPARd), PPARD (gene 5467), sequence (Q03181 whole entry, looked up, the tested form may be a part): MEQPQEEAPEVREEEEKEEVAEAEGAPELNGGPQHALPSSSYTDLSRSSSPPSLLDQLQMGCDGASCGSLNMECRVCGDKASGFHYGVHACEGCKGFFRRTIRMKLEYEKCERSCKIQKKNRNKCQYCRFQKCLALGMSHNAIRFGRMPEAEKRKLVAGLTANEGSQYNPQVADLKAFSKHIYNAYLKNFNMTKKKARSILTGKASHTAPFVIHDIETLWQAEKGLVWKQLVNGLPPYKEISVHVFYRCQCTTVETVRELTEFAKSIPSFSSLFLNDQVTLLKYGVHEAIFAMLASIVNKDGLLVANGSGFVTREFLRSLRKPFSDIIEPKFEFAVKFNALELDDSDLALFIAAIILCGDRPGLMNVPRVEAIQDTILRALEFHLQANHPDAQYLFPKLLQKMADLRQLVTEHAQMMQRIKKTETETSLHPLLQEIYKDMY
human RAR-related Orphan Receptor gamma (RORg), RORC (gene 6097), sequence (P51449 whole entry, looked up, the tested form may be a part): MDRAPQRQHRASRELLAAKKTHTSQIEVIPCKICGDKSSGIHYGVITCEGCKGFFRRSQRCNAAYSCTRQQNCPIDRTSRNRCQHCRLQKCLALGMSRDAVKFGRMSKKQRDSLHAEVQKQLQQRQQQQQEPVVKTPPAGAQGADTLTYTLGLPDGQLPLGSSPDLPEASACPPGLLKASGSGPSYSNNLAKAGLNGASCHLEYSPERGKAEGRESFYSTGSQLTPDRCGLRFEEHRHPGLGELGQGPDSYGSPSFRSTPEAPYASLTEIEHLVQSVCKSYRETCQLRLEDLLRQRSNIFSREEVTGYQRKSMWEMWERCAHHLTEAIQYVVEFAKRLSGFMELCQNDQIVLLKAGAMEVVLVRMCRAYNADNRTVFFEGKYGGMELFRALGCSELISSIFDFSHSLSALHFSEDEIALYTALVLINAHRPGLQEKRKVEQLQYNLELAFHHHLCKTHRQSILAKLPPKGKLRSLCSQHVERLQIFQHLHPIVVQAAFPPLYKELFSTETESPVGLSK
Peroxisome proliferator-activated receptor gamma (Homo sapiens), sequence (P37231 whole entry, looked up, the tested form may be a part): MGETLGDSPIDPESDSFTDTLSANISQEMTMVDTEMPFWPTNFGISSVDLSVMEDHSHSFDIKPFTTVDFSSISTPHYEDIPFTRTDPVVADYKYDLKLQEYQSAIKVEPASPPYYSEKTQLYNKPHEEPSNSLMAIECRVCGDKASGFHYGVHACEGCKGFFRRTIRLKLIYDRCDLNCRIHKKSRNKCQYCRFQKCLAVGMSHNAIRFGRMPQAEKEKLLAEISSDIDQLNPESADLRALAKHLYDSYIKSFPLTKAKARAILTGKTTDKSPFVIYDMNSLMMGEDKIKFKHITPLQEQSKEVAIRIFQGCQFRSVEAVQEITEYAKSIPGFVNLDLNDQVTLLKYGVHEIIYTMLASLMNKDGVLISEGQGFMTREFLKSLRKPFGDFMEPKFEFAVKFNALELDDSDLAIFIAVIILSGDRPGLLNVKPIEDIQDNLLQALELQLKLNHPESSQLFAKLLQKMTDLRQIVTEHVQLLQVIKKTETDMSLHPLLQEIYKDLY
human Retinoic Acid Receptor beta (RARb), RARB (gene 5915), sequence (P10826 whole entry, looked up, the tested form may be a part): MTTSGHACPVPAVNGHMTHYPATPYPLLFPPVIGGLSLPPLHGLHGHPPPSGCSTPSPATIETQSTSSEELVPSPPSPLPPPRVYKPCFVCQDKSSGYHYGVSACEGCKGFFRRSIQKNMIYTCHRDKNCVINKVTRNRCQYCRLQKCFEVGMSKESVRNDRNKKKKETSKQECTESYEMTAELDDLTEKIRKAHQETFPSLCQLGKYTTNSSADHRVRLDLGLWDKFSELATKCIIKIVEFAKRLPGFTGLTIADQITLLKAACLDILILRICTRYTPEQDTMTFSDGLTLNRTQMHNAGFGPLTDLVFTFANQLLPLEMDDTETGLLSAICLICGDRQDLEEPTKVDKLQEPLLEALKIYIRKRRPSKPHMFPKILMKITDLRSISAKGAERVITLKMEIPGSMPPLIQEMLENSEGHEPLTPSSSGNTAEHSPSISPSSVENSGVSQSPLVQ

CO[Si](C)(OC)c1ccccc1
inactive: [1] | [2] | [4]
active: [3] 2.73 µM

Nc1cc(Cl)c(O)c(Cl)c1
inactive: [1] | [3] | [4] | [5] | [6]
active: [2] 30 µM

OCCOc1cccc(OCCO)c1
inactive: [1] | [7] | [2] | [3] | [5] | [8]

[Ca+2]
inactive: [1] | [9] | [3] | [5] | [6] | [10]

CN1[C@@H]2CC(OC(=O)[C@H](CO)c3ccccc3)C[C@H]1[C@@H]1O[C@@H]12 (some centres not stated)
active: [10] 160 µM
inactive: [1] | [2] | [3] | [5] | [6] | [8]

O=S(=O)(O)c1cccc2c(S(=O)(=O)O)cccc12
inactive: [1] | [7] | [6] | [10]

CC(=O)c1c(C)cc(C(C)(C)C)cc1C
active: [10] 31.4 µM
inactive: [1] | [7] | [9] | [2] | [3] | [11] | [6] | [8]

O=Cc1ccc(F)cc1
inactive: [1] | [2] | [3] | [5] | [6] | [10]

O=c1oc(=O)c2cc3c(=O)oc(=O)c3cc12
inactive: [1] | [2] | [3] | [11] | [5] | [6]

ClCCCl
inactive: [1] | [2] | [3] | [4] | [5] | [10]

CC(=O)OCCC(C)CC(C)(C)C (configuration not stated)
not listed: [2] | [4] | [5] | [7] | [8] | [9] | [11]
inactive: all other assays above

Cc1ccc(O)c(C(C)(C)C)c1
inactive: [1] | [4] | [5]
active: [12] 33.7 µM | [13] 15.1 µM | [10] 9 µM | [14] 25.5 µM | [15] 29.6 µM | [16] 27.6 µM | [17] 24.9 µM | [18] 29.8 µM | [19] 36.5 µM

O=C[C@@H](O)[C@H](O)[C@H](O)CO
inactive: [1] | [2] | [11] | [6] | [8]

COc1ccc(Nc2ccccc2)c(C)c1
active: [2] 31.5 µM | [3] 11.1 µM | [10] 33.1 µM
inactive: [1] | [6] | [8]

COC(=O)C1=C(C)NC(C)=C(C(=O)OCCN(C)Cc2ccccc2)C1c1cccc([N+](=O)[O-])c1 (configuration not stated)
inactive: [1]
active: [2] 27.7 µM

CC(C)=CCC[C@](C)(O)[C@@H]1CC=C(C)CC1
inactive: [1] | [7] | [9] | [2] | [11] | [4] | [5] | [10]
active: [3] 15 µM

O=[N+]([O-])c1ccc(Nc2ccc(Nc3ccccc3)c(S(=O)(=O)O)c2)c([N+](=O)[O-])c1
inactive: [1]
active: [2] 17.9 µM | [3] 22.9 µM

CNC(=O)Oc1ccc2c(c1)[C@]1(C)CCN(C)[C@@H]1N2C
inactive: [1] | [2] | [3]

COc1ccnc(CS(=O)c2nc3cc(OC(F)F)ccc3[nH]2)c1OC (configuration not stated)
inactive: [1] | [2] | [3] | [5] | [6] | [10]

Clc1ccc2c(c1)C(N1CCNCC1)=Nc1ccccc1O2
active: [1] 52.9 µM | [3] 44.1 µM | [10] 55.3 µM
inactive: [2]

O=C(Oc1ccccc1)c1ccc(O)cc1
inactive: [1] | [2] | [3] | [4] | [6] | [10] | [8]

CCC(=O)OCCC(C)CCC=C(C)C (configuration not stated)
inactive: [1] | [2] | [3] | [6] | [10]

Cc1ccc2ccccc2n1
inactive: [1] | [7] | [9] | [2] | [3] | [11] | [5] | [8]

CCOC(=O)c1ccccc1OC
inactive: [1] | [7] | [2] | [3] | [11] | [10]

CC1=CCC2C(C1)C2(C)C (configuration not stated)
active: [3] 10.7 µM
inactive: [1] | [2] | [5] | [6] | [10] | [8]

CSc1nc(NC2CC2)nc(NC(C)(C)C)n1
inactive: [1] | [8]
active: [2] 31.9 µM | [3] 1.05 µM | [10] 22.7 µM

C=CC(=O)OCC(O)COc1ccccc1 (configuration not stated)
active: [2] 3.66 µM | [3] 61 µM
inactive: [1] | [5] | [10]

Cc1ccc(C=O)s1
inactive: [1] | [3] | [4]
active: [2] 32.8 µM

CC(C)C(C)(C)C(C)(C)C(C)(C)S
inactive: [1] | [5] | [10]
active: [2] 100 µM | [3] 4.47 µM

CC(C)OP(=O)(CP(=O)(OC(C)C)OC(C)C)OC(C)C
inactive: [1] | [2] | [5] | [10] | [8]
active: [3] 3.27 µM

Clc1nc(C(Cl)(Cl)Cl)c(Cl)c(Cl)c1Cl
inactive: [1] | [4] | [5] | [8]
active: [2] 1.45 µM | [3] 21.2 µM | [10] 21.8 µM

CC(C)=CCC/C(C)=C/COC=O
inactive: [1] | [2] | [3] | [5] | [10]
